According to ChEMBL document CHEMBL3988442, “University of Dundee, Small-Polar-MMV Screening Library” (2021):
The whole screen tested about 48,000 compounds, of which about 13,000 (27%) showed an effect of 50% or more. The list shows a part of the results.

system: Wolbachia pipientis; test: Anti-Wolbachia Cell-Based Screen; type: functional; set-up: scale not given: in the data most compounds retested in dose-response had high values; conditions: 5 µM

Compound	Percent Effect [%]
Cc1cc(NC(=O)CN2CCc3nn(C)c(=O)cc3C2)no1	-3.841
Cn1ccnc1CNC(=O)Nc1ccc(OC2CCC2)c(F)c1	1.11
CNC(=O)CS(=O)(=O)C1CCN(S(=O)(=O)c2ccccc2Cl)CC1	17.8
Cc1noc(C)c1S(=O)(=O)NCC(C)(O)c1ccc2c(c1)OCO2 (stereo not drawn)	22.76
Cc1ccccc1C(=O)N1CCCn2nnc(Cn3cccn3)c2C1	-4.319
Cc1ccc(C2CCCN(S(C)(=O)=O)C2)nc1 (stereo not drawn)	144.7
Cc1nn(C)c(C)c1C1CCCN1CC(=O)Nc1ccncc1 (stereo not drawn)	1.396
CC(CNS(N)(=O)=O)Oc1cccc(Cl)c1 (stereo not drawn)	-1.116
CCn1nc(C)c2c1cnn2CC(=O)NC(C)c1cccc(OC)c1 (stereo not drawn)	108.9
Cc1cccc(C)c1CCNC(=O)N1CCCC2(C1)OCCO2	-0.05309
COc1cc(C#N)ccc1OCCN1CCC(n2ccnc2)CC1	7.917
CCNC(=O)CN1CCOC(c2ccccc2C(F)(F)F)C1 (stereo not drawn)	-9.523
CCCc1noc(CN(C)Cc2ccc3c(c2)OCO3)n1	-4.394
Cc1cc(N2CCCN(c3ccnc(C)c3)CC2)ccn1	10.82
CCCC(C#N)NC(=O)CCCOc1cccc(F)c1 (stereo not drawn)	-0.6223
Cc1nnc(SC2CCN(c3sccc3C#N)C2=O)s1 (stereo not drawn)	109.2
c1cncc(N2CCCn3nnc(CN4CCOCC4)c3C2)c1	107.9
COc1cccc(-c2cc(NCCO)nc3[nH]ccc23)n1	17.98
Cc1noc(C)c1C(=O)N1CCCN(C)c2ccc(Cl)cc21	90.03
CCn1ncnc1C1CC(=O)NCc2nc(N)sc21 (stereo not drawn)	74.2
Cc1ccc2occ(CN3CCN(c4ncccn4)CC3)c(=O)c2c1	-23.78
N#Cc1cc(F)ccc1NCC1CCS(=O)(=O)CC1	-20.22
Cc1cc(C2CCC2)nc(N(C)Cc2cc(-c3ccccn3)no2)n1	38.25
Cc1nsc(N2CCN(CC(=O)NCc3ccc(F)cc3)CC2)n1	-5.243

Compound	Percent Effect [%]
COc1cc(OC)c(-c2nc3c([nH]2)c(C2CC2)nn3C)cc1OC	11.95
Cc1cnn(C2CCCN(C(=O)CCCOc3ccccc3F)C2)c1 (stereo not drawn)	143.9
CC(=O)N1CCC(N2CCN3C(=O)N(c4ccccc4)C[C@H]3C2)CC1	-6.558
Cc1nc(O)cc(C2CCN(Cc3ccc(F)c(F)c3)C2)n1.O=C(O)CC(O)(CC(=O)O)C(=O)O (stereo not drawn)	92.59
Cc1noc(C)c1CN1CC2(CCN(C(=O)c3cc[nH]n3)C2)CC1=O (stereo not drawn)	-2.196
CCCN1CC2(CCN(C)CC2)CC1C(=O)NCCn1nc(C)nc1C (stereo not drawn)	-19.15
CC(=O)N1CCN([C@@H]2CCC[C@@H](NC(=O)c3cccnc3)[C@H]2O)CC1	122.9
COC(=O)c1ccc(Cn2cccc(C(F)(F)F)c2=O)c(OC)c1	9.312
c1csc(-c2noc(C3CCCOC3)n2)c1 (stereo not drawn)	-23.77
COc1ccc(CN2CC[C@@H]3[C@H]2CCC(=O)N3c2cnn(C)c2)cc1.O=C(O)C(F)(F)F	83.34
COc1ncccc1CNCc1c(C)nn(C)c1N1CCOCC1	134
CCCn1ccnc1-c1nccn1CCC(N)=O	-22.61
O=C(Cc1cccc(F)c1)NCCNCc1cccc(O)c1	-5.303
CN(C)c1ncc(-c2c(-c3ccccc3)ncn2C(CO)C(=O)O)cn1 (stereo not drawn)	-11.25
Nc1cc2c(nn1)CCN(C(=O)c1cccc3c1OCO3)C2	99.08
CN(C)CCn1nc(C2CCN(Cc3ccccc3)C2)c2cccnc21 (stereo not drawn)	91.7
CN(Cc1ccncc1)C(=O)Nc1cnn(CC2CCCO2)c1 (stereo not drawn)	-18.51
O=C(c1ncoc1C1CC1)N1CCN(CCOc2ccccc2)CC1	94.73
CCNc1ncc(C(=O)N(C)Cc2nc3ccccc3n2C)cn1	-2.006
O=C(Nc1ccccc1C(=O)NCCCN1CCOCC1)c1ccco1	10.69
CCCc1noc(C(C)N2CCN(c3ccc(C#N)cn3)CC2)n1 (stereo not drawn)	130.1
COCc1nc(NCC2CCS(=O)(=O)C2)c2cnn(C)c2n1 (stereo not drawn)	14.43
COCc1ccc(OC)c(CNC2CCCNC2=O)c1 (stereo not drawn)	133.5
CCNC(=O)NCc1cnn(-c2ccc(F)cc2F)c1	-2.386

Compound	Percent Effect [%]
CC(C)NC(=O)CNC(=O)C12CCC(=O)N1c1cc(Cl)ccc1S2 (stereo not drawn)	-9.931
CC(C)CN1CC(c2nc(-c3ccsc3)c[nH]2)CC1=O (stereo not drawn)	-7.374
CCOc1ccc(NS(=O)(=O)c2cc(C)c(C(=O)O)s2)c(C)c1	5.769
COC1CCN(C(=O)CCc2c(C)nc3ccnn3c2C)CC1	2.453
CC(=O)N[C@@H]1CN(C2CCN(c3cccc(Cl)c3)CC2)C[C@H]1C(C)C	15.95
Cc1ccnn1-c1ccc(C(=O)N2CCCC(n3ccnc3)C2)cc1 (stereo not drawn)	116.9
CCN1CCC2(CC1)CC(NC(=O)NC)c1cc(C)ccc12.O=C(O)C(F)(F)F (stereo not drawn)	-18.25
CCc1nc(C2CCCN2Cc2nc(CCOC)no2)no1 (stereo not drawn)	-0.7381
CCN1CCO[C@@H]2CN(C(=O)NCc3ccccc3)CC[C@@H]2C1	91.66
O=C(NCc1nncn1C1CC1)c1ccc(F)c(COCC2CC2)c1	-29.13
CCN(Cc1noc(C)n1)C(=O)C(c1ccc(C)cc1)N(C)C (stereo not drawn)	-5.423
CCOCCn1nc(C)cc1C(=O)N1CC(C)(C)[C@@](C)(O)C1	-27.83
Cc1nnc(N2CC[C@@H](OCC3CC3)[C@@H](Cc3ccccc3)C2)s1.O=C(O)C(F)(F)F	4.615
c1cc(-c2nnn3c2COC(CNCC2CCOCC2)C3)ccn1 (stereo not drawn)	-54.53
c1ccc(CO[C@H]2CN(c3ncccn3)C[C@@]23CCCO3)cc1	124.5
CO[C@@H]1CCC[C@@H](N(C)C(=O)c2cn3cc(C)ccc3n2)[C@H]1O	110.8
CCC1CN(C(=O)c2ccccc2N2CCCC2)CCN1C(C)C (stereo not drawn)	-3.455
CN(CC(=O)Nc1nc2c(s1)CCCCCC2)C(=O)c1ccco1	-14.29
Cc1nccn1-c1ccc(C(C)NCCc2ccccn2)cc1 (stereo not drawn)	8.244
CN(c1cccnn1)C1CCN(C(=O)c2ccc3c(c2)COC3)CC1	-3.847
COCCC(=O)N1CCC2(CC1)CC(c1ccccc1)CN(C1CC1)C2 (stereo not drawn)	-1.605
CCOCCN1CCN(CC(=O)NC2(C#N)CCCC2)CC1CC (stereo not drawn)	-13.43
COC(=O)c1ccc(N2CCN(CCC(=O)NC(N)=O)C(C)C2)cc1 (stereo not drawn)	4.115
CN(C(=O)OC(C)(C)C)C1CCN(C(=O)c2cc(Cl)c[nH]2)C1 (stereo not drawn)	3.471

Compound	Percent Effect [%]
CCN1CC[C@]2(CN(C(=O)C3CCOCC3)C[C@H]2c2ccccc2)C1=O	-4.584
COc1cc(C2(C(=O)N3CCN(CC(C)(C)O)CC3)CC2)ccc1C	-9.844
Cc1ncnc2c1CCN(C(=O)c1ccsc1)CC2	-12.52
Cc1ncsc1CN1C[C@@H]2CN(S(C)(=O)=O)CCO[C@@H]2C1	-34.03
Cc1nc(C)n(Cc2cccc(NC(=O)NC(C)(CO)C3CC3)c2)n1 (stereo not drawn)	-1.537
Cc1nc(CNCC2CCCN(C(=O)OC(C)(C)C)C2)cs1 (stereo not drawn)	4.206
COCC1CCCN(C(=O)c2cc(Cn3ccc4ccccc43)[nH]n2)C1 (stereo not drawn)	-4.391
Cc1cnc(C(=O)N2CCOCC2c2ccccc2)cn1 (stereo not drawn)	87.18
CSCC(=O)N(C)Cc1cnn(-c2ccc(F)cc2)c1	-3.16
CC1CNC(=O)CCN1Cc1cc(O)c2cccc(F)c2n1 (stereo not drawn)	-25.66
Cc1nn(C)c(C)c1CNCc1ccnc(N2CCOCC2)c1	7.637
Cc1cc(C2CCCN2C(=O)CN2CCc3ccccc32)on1 (stereo not drawn)	-2.751
CC(C)c1noc(CN(C)C(=O)C2COc3ccccc3C2)n1 (stereo not drawn)	-21.45
Cc1cc(NC(=O)c2ccc(N3CCOCC3)c(F)c2)[nH]n1	-5.615
CCC1=N[C@@]2(CC[C@@H]3CN(S(=O)(=O)CC(C)C)C[C@@H]32)C(=O)N1CC1CC1	6.599
Cc1cccnc1NC(=O)NCc1ccc(N2CCNC(=O)C2)cc1	-1.064
O=C(NCc1cccs1)C1CN(C(=O)c2cccs2)CC12CCOCC2 (stereo not drawn)	-10.89
Cc1cncc(NCC(O)c2ccco2)n1 (stereo not drawn)	11.88
Cc1ccc(CN2CCC3(C2)C(=O)N(CC2CC2)c2ccccc23)s1.O=C(O)C(F)(F)F (stereo not drawn)	106.7
N[C@H]1CN(C(=O)c2ccccc2OCc2ccccc2)C[C@@H]1C1CC1	10.21
Cc1nnc(CSc2n[nH]c(-c3ccccn3)n2)o1	3.251
